Measured values as given in PubChem BioAssay AID1159580 (chemical genetic matrix, 2015).
“And” between values parts separate entries of the source, which are not always exact repeats. Equal values may be shown once. In all, about 5,500 compounds went through this assay and about 2,000 (36%) were called active. Inconclusive results (about 18%) are left out. Rule as the data show it: active = normalized growth mostly below about 0.91 (no sharp cut-off); inconclusive = no clear call, values can overlap the other calls; inactive = mostly above about 0.92. Some of the results follow.

Assay: chemical genetic growth profiling, strain panel (AID 1159580);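 also: tested at 20 µM; growth read once vehicle control cultures reached saturation at 30 °C; 1 = growth at the plate median or of vehicle wells; lower values mean less growth of the strain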
Settings: S. cerevisiae deletion strains, growth OD

Measured: normalized growth

CC(=O)OCC(=O)[C@@]1(O)CCC2C3C[C@H](C)C4=CC(=O)C=CC4(C)C3[C@@H](O)CC21C (stereo partly specified)
inactive: locus YAL013W, strain DEP1, active compounds read low 1.01 | locus YAL021C, strain ccr4, active compounds read low 1.03 | locus YAL026C, strain drs2, active compounds read low 1.03 | locus YAL030W, strain snc1, active compounds read low 1.01 | locus YBL061C, strain skt5, active compounds read low 1.01 | locus YBR009C, strain hhf1, active compounds read low 0.985 | locus YBR021W, strain FUR4, active compounds read low 0.968 | locus YBR023C, strain chs3, active compounds read low 1.02 | locus YBR171W, strain sec66, active compounds read low 1.03 | locus YBR229C, strain ROT2, active compounds read low 1.01 | locus YBR231C, strain swc5, active compounds read low 1.01 | locus YBR279W, strain paf1, active compounds read low 1.01 | locus YCL011C, strain gbp2, active compounds read low 1.02 | locus YCL016C, strain dcc1, active compounds read low 1.01 | locus YCL029C, strain bik1, active compounds read low 1.01 | locus YCL061C, strain MRC1, active compounds read low 1.03 | locus YCL069W, strain vba3, active compounds read low 1.03 | locus YCR088W, strain abp1, active compounds read low 1.02 | locus YDL005C, strain med2, active compounds read low 1.01 | locus YDL035C, strain GPR1, active compounds read low 1.01 | locus YDL040C, strain nat1, active compounds read low 1.01 | locus YDL074C, strain BRE1, active compounds read low 0.994 | locus YDL101C, strain DUN1, active compounds read low 1.01 | locus YDL134C, strain PPH21, active compounds read low 1.01 | locus YDL185W, strain tfp1, active compounds read low 1.01 | locus YDL192W, strain arf1, active compounds read low 1 | locus YDR001C, strain nth1, active compounds read low 1.01 | locus YDR069C, strain doa4, active compounds read low 1.02 | locus YDR101C, strain arx1, active compounds read low 1 | locus YDR137W, strain rgp1, active compounds read low 1.03 | locus YDR150W, strain NUM1, active compounds read low 1.01 | locus YDR159W, strain sac3, active compounds read low 0.995 | locus YDR162C, strain NBP2, active compounds read low 0.992 | locus YDR195W, strain ref2 1.01 | locus YDR297W, strain sur2, active compounds read low 0.994 | locus YDR318W, strain mcm21, active compounds read low 1.01 | locus YDR334W, strain swr1, active compounds read low 1.02 | locus YDR335W, strain msn5, active compounds read low 1.02 | locus YDR388W, active compounds read low 1.01 | locus YDR392W, strain spt3, active compounds read low 1.03 | locus YDR502C, strain sam2, active compounds read low 0.989 | locus YEL003W, strain gim4, active compounds read low 1.02 | locus YEL037C, strain rad23, active compounds read low 1.02 | locus YEL061C, strain CIN8 (second series), active compounds read low 1.02 | locus YEL061C, strain CIN8, active compounds read low 1.01 | locus YER015W, strain faa2, active compounds read low 1.01 | locus YER016W, strain bim1, active compounds read low 1.03 | locus YER110C, active compounds read low 1.01 | locus YER111C, strain swi4, active compounds read low 1.02 | locus YER155C, strain BEM2 (second series), active compounds read low 1.05 | locus YER155C, strain BEM2, active compounds read low 1.01 | locus YER167W, strain BCK2, active compounds read low 1.01 | locus YFR010W, strain ubp6, active compounds read low 0.996 | locus YGL078C, strain dbp3, active compounds read low 1 | locus YGL086W, strain mad1, active compounds read low 1.02 | locus YGL167C, strain pmr1, active compounds read low 1.02 | locus YGL173C, strain kem1, active compounds read low 1.03 | locus YGL227W, strain vid30, active compounds read low 1.02 | locus YGL240W, strain doc1, active compounds read low 1 | locus YGL248W, strain PDE1, active compounds read low 1 | locus YGL253W, strain hxk2, active compounds read low 1.01 | locus YGR078C, strain PAC10, active compounds read low 0.996 | locus YGR135W, strain pre9, active compounds read low 0.982 | locus YGR229C, strain SMI1, active compounds read low 1 | locus YGR252W, strain gcn5, active compounds read low 1.03 | locus YHR013C, strain ard1, active compounds read low 1.03 | locus YHR027C, strain rpn1, active compounds read low 1.01 | locus YHR030C, strain SLT2, active compounds read low 1.01 | locus YHR079C, strain IRE1 (second series), active compounds read low 1.01 | locus YHR079C, strain IRE1, active compounds read low 1.02 | locus YHR094C, strain hxt1, active compounds read low 1.01 | locus YHR129C, strain ARP1, active compounds read low 1.02 | locus YHR142W, strain chs7, active compounds read low 1.01 | locus YHR200W, strain rpn10, active compounds read low 1 | locus YIL066C, strain RNR3, active compounds read low 1.02 | locus YIL073C, strain SPO22, active compounds read low 1.03 | locus YIL125W, strain kgd1, active compounds read low 1.01 | locus YIR030C, strain dcg1, active compounds read low 0.997 | locus YJL092W, strain hpr5, active compounds read low 1.02 | locus YJL095W, strain BCK1 (second series), active compounds read low 1.01 | locus YJL095W, strain BCK1, active compounds read low 1.01 and 1.02 | locus YJL115W, strain asf1, active compounds read low 1.02 | locus YJL129C, strain trk1, active compounds read low 1.02 | locus YJL134W, strain LCB3, active compounds read low 1 | locus YJL154C, strain vps35, active compounds read low 1.02 | locus YJL164C, strain tpk1, active compounds read low 1.01 | locus YJL166W, strain qcr8, active compounds read low 1.01 | locus YJL168C, strain set2, active compounds read low 1.01 | locus YJL187C, strain SWE1 (second series), active compounds read low 1.02 | locus YJR043C, strain POL32, active compounds read low 0.999 | locus YJR066W, strain TOR1, active compounds read low 0.99
